miR122 inh: miR-122 Renilla sensor signal increase in Huh7, primary screen, miR-122 inhibitor project, cell-based, single point, plate reader; AID 602342, 2012; Huh7 miR-122 Renilla luciferase sensor, 48 h; neutral wells = 0, positive control = 100; activation (reporter increase), % at 12.5 µM; 340,000 compounds, 0.3% hits;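 active = mean replicate activation score at least 90 and every replicate individually at or above 90; inconclusive = only one of the two criteria met; inactive = neither criterion met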;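 also: higher luciferase means less miR-122 activity so hits act as miR-122 inhibitors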
C2C12 statin: suppressors of statin myotoxicity in C2C12 myotubes, primary screen, cell-based, single point, plate reader. C2C12 myotubes + simvastatin, ATP luminescence, 48 h; scaled: DMSO 0, geranylgeraniol control 100. rescue of ATP level, % at 7.49 µM. 330,000 compounds, 0.78% hits. AID 602340, 2012;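 active = mean ATP rescue above about 67%, or every replicate alone reaching that limit, limit read from the data, passing the limit was not always enough; inconclusive = no clear call, values can overlap the other calls; inactive = mean under the limit and some replicate under it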;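 also: myotubes were challenged with 10 µM simvastatin during compound exposure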
PvdQ acylase: P. aeruginosa PvdQ acylase inhibitors, primary screen, biochemical, fluorescence, plate reader and imaging, single point; PvdQ acylase [Pseudomonas aeruginosa LESB58]; purified PvdQ acylase; inhibition, % at 10 µM; 340,000 compounds, 0.063% hits; AID 488965, 2010; in the data active = inhibition above about 30%, passing the limit was not always enough; inconclusive = no clear call, values can overlap the other calls
PGC1a acetyl inh: inhibitors of PGC1a acetylation signal, primary screen, cell-based, U2OS, AlphaScreen, inhibitor mode; AlphaScreen anti-acetyl-lysine; with virally co-expressed GCN5 acetyltransferase; inhibition, % at 15.6 µM; 350,000 compounds, 0.17% hits;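 active = every replicate shows inhibition of at least 40%; inconclusive = mean inhibition at least 40% but some replicate below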
DENV2 CPE: inhibitors of DENV2 cytopathic effect, primary screen, cell-based, plate reader, single concentration. DENV2-infected cells, cytopathic effect rescue. CPE inhibition, % at 9.99 µM. 350,000 compounds, 1.7% hits. AID 651640, 2012; in the data active = CPE inhibition above about 20%, passing the limit was not always enough; inconclusive = no clear call, values can overlap the other calls; tested in BHK-21 cells
Large screens that a line does not name were inactive; ! = a repeat was not active. This is a sample that favours compounds with a hit; in the whole collection about 2.2% have one here.

COc1ccc2c3c(n(C)c2c1)[C@@H](CO)N(C(=O)c1cccc(F)c1)CC31CN(C(=O)c2cccc(F)c2)C1	DENV2 CPE 34 (no result: miR122 inh, C2C12 statin, PvdQ acylase)
Cc1ccc(C)c(N2CCN(C(=O)c3ccc(Cl)c(NC4=NC5CS(=O)(=O)CC5S4)c3)CC2)c1 (centres undefined)	DENV2 CPE 28.0
CN1CCN(S(=O)(=O)c2ccc(Cc3ccc(S(=O)(=O)N4CCN(C)CC4)cc3)cc2)CC1	C2C12 statin 82 (no result: DENV2 CPE)
COc1ccc(-c2sc3cc(OC)c(OC)cc3c2C#CC(C)(C)O)cc1	DENV2 CPE 24
COCCNc1ncnc2c1ncn2[C@H]1CN(Cc2ccc(F)cc2)C[C@@H](CO)O1	DENV2 CPE 40 (no result: PvdQ acylase, PGC1a acetyl inh)
O=C(C1CCC1)N1C[C@H]2[C@@H](c3ccccc31)[C@H](CO)N2C(=O)Cc1ccccn1	DENV2 CPE 33 (no result: PvdQ acylase)
COC(=O)Cc1ccc(OC2(C)CCN(Cc3csc4ccccc34)C2)cc1 (centres undefined)	DENV2 CPE 25.7 (no result: PvdQ acylase)
CO[C@@H]1CN(C)C(=O)c2cc(NS(C)(=O)=O)ccc2OC[C@@H](C)N(CC2CCOCC2)C[C@H]1C	none (no result: miR122 inh, PvdQ acylase)
CC(C)CC#Cc1ccc2c(c1)O[C@H](CN(C)S(=O)(=O)c1cccc(F)c1)[C@H](C)CN([C@H](C)CO)S2(=O)=O	DENV2 CPE 22 (no result: PvdQ acylase)
CC1CC(C)CN(S(=O)(=O)c2ccc(NC(=O)c3ccc(=O)[nH]c3)cc2)C1 (centres undefined)	miR122 inh 102
C[C@H]1CN([C@@H](C)CO)C(=O)c2cc(NC(=O)Cc3ccccc3)ccc2O[C@@H]1CN(C)Cc1ccc(C(=O)O)cc1	DENV2 CPE inconclusive (no result: PvdQ acylase)
COC(=O)[C@H](CC(C)C)NS(=O)(=O)c1ccccc1	C2C12 statin 80
CN(C)C(=O)C[C@@H]1CC[C@@H]2[C@H](COc3ccc(NC(=O)C4CCOCC4)cc3C(=O)N2C)O1	none (no result: PvdQ acylase)
CN1C(C(=O)NCc2ccc(OC(F)(F)F)cc2)CC2Cn3c(nc4cc(Cl)c(Cl)cc43)C21 (centres undefined)	none (no result: PGC1a acetyl inh)
O=C(Cc1ccccn1)N1CC(=O)N2[C@H](CO)[C@@H](c3ccc(C#CC4CCCCC4)cc3)[C@@H]2C1	DENV2 CPE 26 (no result: miR122 inh, C2C12 statin, PvdQ acylase)
CCCNC(=O)Nc1ccc2c(c1)OC[C@H](C)N(CCC)C[C@H](C)[C@@H](OC)CN(C)C2=O	none (no result: PvdQ acylase)
CC(C)NC(=O)N(C)C[C@@H]1OCCCC[C@H](C)Oc2ccc(N(C)C)cc2C(=O)N([C@H](C)CO)C[C@@H]1C	none (no result: C2C12 statin, PvdQ acylase)
C[C@H](CO)N1C[C@H](C)[C@@H](CN(C)Cc2ccc(C(=O)O)cc2)Oc2c(NS(=O)(=O)c3ccccc3)cccc2C1=O	none
CC(C)OC(=O)N(C)C[C@@H]1OCc2cn(nn2)CCCC(=O)N([C@@H](C)CO)C[C@H]1C	DENV2 CPE 36! (no result: PvdQ acylase)
COc1ccc(NC(=O)N(C)C[C@H]2Oc3ccc(NC(=O)CCCCCC(=O)Nc4ccccc4N)cc3C(=O)N([C@H](C)CO)C[C@@H]2C)cc1	none (no result: miR122 inh, C2C12 statin, PvdQ acylase)
COc1ccc(CN(C)C[C@H]2OCCCC[C@@H](C)Oc3ccc(NS(C)(=O)=O)cc3C(=O)N([C@H](C)CO)C[C@H]2C)cc1	none (no result: PvdQ acylase)
CC(C)[C@H](NC(=O)c1cccs1)C(=O)N1CCC[C@H]1C(=O)NCc1ccccc1	DENV2 CPE 26.2 (no result: miR122 inh, C2C12 statin, PvdQ acylase, PGC1a acetyl inh)
Cc1ccc(S(=O)(=O)Nc2ccc3c(c2)C(=O)N([C@@H](C)CO)C[C@@H](C)[C@H](CN(C)Cc2ccc(Cl)c(Cl)c2)O3)cc1	C2C12 statin 95 (no result: PvdQ acylase)
C[C@@H]1CN([C@H](C)CO)C(=O)c2cccc(NC(=O)Nc3ccc4c(c3)OCO4)c2O[C@@H]1CN(C)Cc1ccc(C(F)(F)F)cc1	DENV2 CPE 36 (no result: PvdQ acylase)
COc1ccc2ccccc2c1/C=N/NC(=O)c1ccccc1F	DENV2 CPE 44
Cc1cc(F)ccc1C(O)c1ncc(-c2ccccc2C(F)(F)F)[nH]1 (centres undefined)	DENV2 CPE 60 (no result: PvdQ acylase, PGC1a acetyl inh)
O=C(Oc1ccc(-c2ccccc2)cc1)c1ccco1	none
CCOc1ccccc1NC1=NCC(=O)N1Cc1ccc(F)cc1	none
Cc1ccc(C(=O)OCC(=O)N2C(C)CCCC2C)cc1S(=O)(=O)N1CCOCC1 (centres undefined)	DENV2 CPE 25
C[C@H](O)C#Cc1ccc([C@H]2[C@@H](CO)N3CCCCN(C(=O)c4ccc(F)cc4)C[C@@H]23)cc1	DENV2 CPE 33 (no result: C2C12 statin, PvdQ acylase)
CO[C@@H]1CN(C)C(=O)c2ccc(NC(=O)Nc3c(C)noc3C)cc2OC[C@H](C)N(CC2CC2)C[C@@H]1C	PGC1a acetyl inh 101 (no result: miR122 inh, PvdQ acylase)
CN1c2ccc(-c3cccc(F)c3)cc2[C@@H]2[C@@H](CCN2S(=O)(=O)c2cccc(F)c2)[C@@H]1CO	none (no result: PvdQ acylase)
C[C@H]1CCCCO[C@@H](CN(C)C(=O)Nc2ccc3c(c2)OCO3)[C@@H](C)CN([C@@H](C)CO)C(=O)c2cc(NS(=O)(=O)c3ccc(F)cc3)ccc2O1	none (no result: PvdQ acylase)
CCNC(=O)C[C@@H]1CC[C@@H]2[C@@H](COc3ccc(NC(=O)NC(C)C)cc3C(=O)N2C)O1	none (no result: PvdQ acylase, DENV2 CPE)
COCC(=O)Nc1ccc2c(c1)C(=O)N(C)[C@@H]1CC[C@H](CC(=O)NCCc3ccncc3)O[C@H]1CO2	none (no result: PvdQ acylase)
C[C@H]1CN([C@@H](C)CO)C(=O)Cc2cc(NS(C)(=O)=O)ccc2O[C@@H]1CN(C)Cc1ccc(Cl)c(Cl)c1	none
COc1ccc(CN(C)C[C@H]2OCCCC[C@H](C)Oc3ccc(NC(=O)Nc4ccc(F)cc4)cc3C(=O)N([C@@H](C)CO)C[C@@H]2C)cc1	none (no result: PvdQ acylase)
CC(C)NC(=O)Nc1ccc2c(c1)CC(=O)N([C@H](C)CO)C[C@H](C)[C@H](CN(C)S(=O)(=O)c1cn(C)cn1)O2	none (no result: PvdQ acylase)
O=C(c1cccnc1)N1C[C@@H]2[C@H](c3ccccc31)[C@@H](CO)N2C(=O)C1CCCCC1	DENV2 CPE 52 (no result: PvdQ acylase)
C[C@@H]1CCCCO[C@@H](CN(C)Cc2ccc3c(c2)OCO3)[C@@H](C)CN([C@H](C)CO)C(=O)c2cc(NC(=O)Nc3ccc(F)cc3)ccc2O1	none (no result: PvdQ acylase)
COc1ccc(OC)c(S(=O)(=O)N2CCC(C(=O)Nc3cccc(C)c3)CC2)c1	none (no result: miR122 inh, C2C12 statin, PGC1a acetyl inh)
O=C(Nc1ccc(Cl)cc1C(=O)Nc1ccncc1)c1ccco1	C2C12 statin 91 (no result: DENV2 CPE)
CN1C(=O)c2cc(NC(=O)C3CC3)ccc2OC[C@H]2O[C@H](CC(=O)NCCN3CCCC3)CC[C@H]21	none (no result: PvdQ acylase)
COCCOC(=O)N1C(=O)[C@@]2(c3cc(C#CC4=CCCCC4)ccc31)[C@H](c1ccc(O)cc1)N1[C@H](c3ccccc3)[C@H](c3ccccc3)OC(=O)[C@H]1[C@@H]2C(N)=O	none (no result: miR122 inh, C2C12 statin, PvdQ acylase, PGC1a acetyl inh)
N#Cc1ccc(CN2CCN(C(=O)CC(NC(=O)c3ccccc3)c3ccccc3)CC2)cc1 (centres undefined)	DENV2 CPE 63 (no result: miR122 inh, PGC1a acetyl inh)
CN1CCN(C(=O)C2=C[C@H](c3ccc(C(F)(F)F)cc3)C[C@H](OCc3ccc(CO)cc3)O2)CC1	DENV2 CPE 47!
COc1ccc(C(=O)OCC(=O)Nc2nnc(-c3ccccc3)o2)cc1	none
Cn1cnc(S(=O)(=O)N[C@H]2CC[C@@H](CC(=O)N3CCN(c4ccccc4)CC3)O[C@H]2CO)c1	none (no result: PvdQ acylase)
C[C@H]1CN([C@@H](C)CO)C(=O)Cc2cc(NS(C)(=O)=O)ccc2O[C@H]1CN(C)C	none (no result: PvdQ acylase)
O=C(c1ccccn1)N1CC2(C1)[C@@H](c1ccccc1)[C@H](CO)N2C(=O)C1CCC1	none (no result: miR122 inh, C2C12 statin, PvdQ acylase)
Cc1ccc(N2CCN(C(=O)c3ccccc3Br)CC2)c(C)c1	C2C12 statin 80.6 (no result: DENV2 CPE)
C[C@H]1CCCCO[C@H](CN(C)Cc2ccncc2)[C@@H](C)CN([C@@H](C)CO)C(=O)c2cc(NS(=O)(=O)c3ccccc3)ccc2O1	PGC1a acetyl inh 73! (no result: PvdQ acylase)
Cc1ccc(S(=O)(=O)NCCC(=O)OCC(=O)N(Cc2ccccc2)C(C)(C)C)cc1	none (no result: miR122 inh, C2C12 statin, PGC1a acetyl inh)

Screens: PubChem BioAssay, Broad Institute
